Molecules are shown by their SMILES. In all, about 220,000 compounds went through this assay and about 8,200 (3.7%) were called active. This is one part of a sample in which actives are shown more often than they occur. Values without a mark were called inactive.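 How the source made its calls: active means compounds that reduced the stress-induced luciferase reporter signal by more than about 70% of percent inhibition (limit read from the data); inactive means the rest.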

For 60 compounds, inhibition results are on record in PubChem BioAssay AID2732 (Emory University Molecular Libraries Screening Center, 2010).

This assay can be described thus: inhibitors of CHOP promoter induction, primary screen, cell-based, unfolded protein response, luciferase reporter (AID 2732).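 Further: 0% = tunicamycin plus vehicle and 100% = wells without tunicamycin.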 Particulars: CHO-K1 CHOP-promoter luciferase, tunicamycin-induced, 15-18 h; at 10 µM; active compounds read high. For orientation: In a reporter assay the amount or activity of a reporter protein is the signal.
By inhibition is commonly meant the change of the read-out against control, counted positive when it falls. `CCOC(=O)c1ccc(N2C(=O)CC(N3CCN(C(=O)c4ccccc4)CC3)C2=O)cc1` (stereo not given): the inhibition was 14.7%.

Consider `Cc1nc(NCCN)c(C#N)c2c1COC(C)(C)C2`, for which the inhibition was 74.9% (active).

`CC(=O)c1ccc(S(=O)(=O)N2CCN(C(=O)/C=C/c3ccc4ccccc4n3)CC2)cc1`: the inhibition is 60%.

As for `O=S(=O)(c1ccc(Cl)cc1)N1CCCN(c2ccc(C(F)(F)F)cn2)CC1`, the inhibition is 21.2%.

For the compound `Cc1nnc(SCc2cc(=O)[nH]c(N3CCN(Cc4ccccc4)CC3)n2)s1`, the inhibition was 39.7%.

`O=c1[nH]n(-c2cccc(Cl)c2)c2ncccc12`: the inhibition was 9.34%.

In the case of `Cc1ccc(NC(=O)C(=O)NCc2ccc(/C=N/NC(=O)c3c(C)nc4cc(C)ccn34)o2)cc1`, the inhibition is 78.9% (active).

For `C/C=C(/C)C(=O)OC1Cc2c(ccc3ccc(=O)oc23)OC1(C)C` (stereo not given), the inhibition was 74.3% (active).

For `CC1=NNC(=O)C1CCC(=O)N/N=C(\C)c1ccc(Cl)cc1` (stereo not given), the inhibition was 5.21%.

For the compound `CC(=O)NC(CC(=O)Nc1nccs1)c1ccccc1` (stereo not given), the inhibition was -2.49%.

For `O=S(=O)(NCCSc1ccccn1)c1ccc(Cl)cc1`, the inhibition is 15.3%.

For `CCNC(=O)CCc1nc(-c2ccc(C(C)(C)C)cc2)no1`, the inhibition is 91% (active).

With `COc1ccc(OC)c(C(=O)c2ccc(Cl)cc2)c1`, the inhibition is 9.86%.

As for `Cc1ccc(CC(=O)Nc2ccc(OC(F)F)c(Cl)c2)cc1C`, the inhibition was 62%.

Take `C/C(CC(=O)NC(C)c1ccccc1)=N\NC(N)=S` (stereo not given): the inhibition was 0.93%.

For `CCOC(=O)c1sc(=S)n2c1[nH]c(=O)c1ccc(C(=O)OC)cc12`, the inhibition is 90.7% (active).

As to `Cc1[nH]n(C)c(=O)c1C(=O)c1c(-c2c(Cl)cccc2Cl)noc1C`, the inhibition is -56.3%.

Regarding `CCCCCOC(=O)NCCOC(=O)Nc1ccc(C(=O)OCC)cc1`, the inhibition is 83.8% (active).

As for `COc1ccc(NC(=O)COC(=O)CNC(=O)C2CCCCC2)cc1`, the inhibition was 9.71%.

Consider `Cc1cc(NC(=O)/C=C/C(=O)N(CC(=O)NC2CCCC2)c2ccc(F)cc2)no1`, for which the inhibition was -11.4%.

With `CCOc1cc2c(Cl)ncnc2c(OCC)c1OCC`, the inhibition was 23.1%.

On to `O=C(NN1C(=O)C2CCCCC2C1=O)c1ccco1` (stereo not given), for which the inhibition is 6.45%.

On to `CCOC(=O)c1c(NC(=O)C2CCN(S(=O)(=O)c3ccc(Cl)cc3)CC2)sc2c1CCCC2`, for which the inhibition was 15.6%.

On to `CC(=O)c1nnn(-c2ccc(Cl)cc2C#N)c1C`, for which the inhibition is 13.8%.

Take `c1ccc(-c2nc(NCc3ccco3)c3ccccc3n2)cc1`: the inhibition was 8.64%.

With `c1ccc(CC2CCN(c3nc4ccccc4n4cnnc34)CC2)cc1`, the inhibition is 76.1% (active).

Consider `O=S(=O)(Nc1ccc(Cl)cn1)c1cnc(Cl)c(Br)c1`, for which the inhibition was 9.6%.

As to `CC(C)c1ccc(N2CCN(C(=O)c3ccccc3NC(=O)/C=C(\C(=O)O)c3ccccc3)CC2)cc1`, the inhibition is 110% (active).

In the case of `CCCOc1ccc(-c2nc(N)n[nH]2)cc1`, the inhibition was 20.8%.

For `CCOc1ccc(Cn2c(SCCCCC#N)nc3c2c(=O)n(C)c(=O)n3C)cc1OCC`, the inhibition was 17.3%.

As to `COc1cccc(CNCCc2c[nH]c3ccccc23)c1OCc1ccccc1F`, the inhibition was 12.6%.

For the compound `Oc1ccc(-c2nnc(Nc3ccccc3)c3ccccc23)cc1`, the inhibition was 34.9%.

With `Cc1cccc(C2C3=C(CCCC3=O)N=C3c4ccccc4C(=O)C32)c1` (stereo not given), the inhibition is 19.4%.

Consider `CCCCNC(=O)OCCSCCS(=O)(=O)c1ccc(Cl)cc1`, for which the inhibition was 8.82%.

With `CCN(CC)CCCN=C(N)N`, the inhibition is 3.64%.

Turning to `N#CCC(=O)N/N=C/c1cn(Cc2ccc3ccccc3c2)c2ccccc12`, the inhibition is 1.95%.

On to `Cc1nn(-c2ccccc2)c2sc(C(=O)N(Cc3ccco3)C(C)C(=O)NC(C)(C)C)cc12` (stereo not given), for which the inhibition was 80.4% (active).

As to `O=C(CSc1nc2ccccc2o1)N/N=C/c1ccccc1C(=O)O`, the inhibition is -2.6%.

Take `C=CS(=O)c1sc(Cl)c(N2CCOCC2)c1[N+](=O)[O-]` (stereo not given): the inhibition was 106% (active).

Take `CC(C)c1nc(N2CCOCC2)c(C#N)c2c1COC(C)(C)C2`: the inhibition is 60.3%.

With `Cc1ccc(NC(=O)C(C)c2cccc(C(=O)c3ccccc3)c2)cc1` (stereo not given), the inhibition is 19.2%.

Regarding `N#Cc1c(C(F)(F)F)cc(-c2cccs2)nc1N1CCCCC1`, the inhibition is 12.1%.

Regarding `O=C1CCCCC1C(=O)c1ccccc1` (stereo not given), the inhibition was 8.57%.

In the case of `CCCN(CC1COc2ccccc2O1)C(=S)Nc1ccc(C)cc1` (stereo not given), the inhibition is 28.3%.

As to `CCN(CC)CCn1c(N)c(S(=O)(=O)c2ccccc2)c2nc3ccccc3nc21`, the inhibition is -7.46%.

On to `COc1ccccc1OCCC(=O)OCC(=O)NC(=O)NC(C)(C)C`, for which the inhibition is 44.9%.

`CCN1/C(=C/c2ccc3ccc(C)cc3[n+]2CC)Sc2ccccc21`: the inhibition was 73% (active).

As for `CCCCCCCCCCCCC(NC(C)=O)(C(=O)OCC)C(=O)OCC`, the inhibition is 28.6%.

Turning to `COc1ccccc1NC(=O)c1cc(Cl)nc2ccccc12`, the inhibition is 11.8%.

In the case of `COc1ccc(CNC(=O)CCC(=O)Nc2nnc(C(C)C)s2)cc1`, the inhibition is 11.9%.

As for `O=C(CCCN1C(=O)/C(=C/c2ccco2)SC1=S)Nc1ccccc1`, the inhibition is 32.2%.

As to `CCN(CC)S(=O)(=O)c1ccc(Cl)c(NC(=O)c2ccncc2)c1`, the inhibition was 4.4%.

For `O=S(=O)(/N=C(/Nc1ccccn1)c1ccccc1)c1ccc(Cl)cc1`, the inhibition is 8.33%.

Turning to `CCn1nc(C)c(/C=N/NC(=O)Cc2ccc(Cl)cc2)c1C`, the inhibition was 14.1%.

Take `Cn1c(=O)c2c(-c3cccc(Br)c3)c(C#N)c(N)nc2n(C)c1=O`: the inhibition is 3.49%.

Consider `COc1ccc(S(=O)(=O)Nc2ccc(O)c(Sc3nc4ccccc4s3)c2)cc1`, for which the inhibition is 13.3%.

`O=C(O)CCc1cccnc1`: the inhibition is 16.7%.

In the case of `Cc1cc(=O)[nH]c2nnnn12`, the inhibition is 8.36%.

Regarding `c1ccc(-n2cccc2)c(N2CCCCC2)c1`, the inhibition is -6%.

In the case of `CCCCn1c(=S)[nH]c2ccccc2c1=O`, the inhibition is -18.6%.
